NCOA3 inh – SRC3 coactivator transcriptional activity inhibitors, primary screen, cell-based, luminescence | Nuclear receptor coactivator 3 (Homo sapiens), Q9Y6Q9 | HEK293 GAL4-SRC3 luciferase reporter | inhibition, % at 3.6 µM | actives 0.17% (n = 360,000);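 active = inhibition above a per-campaign cutoff, the mean of all compounds plus 3 SD, cut at about 60% in these data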;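 also: 0% = DMSO-treated cells and 100% = gossypol-treated cells at 36 µM; higher means less SRC3-driven luciferase light from the GAL4 reporter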
NCOA1 inh – SRC1 coactivator transcriptional activity inhibitors, primary screen, cell-based, luminescence; Nuclear receptor coactivator 1 (Homo sapiens), Q15788; HEK293 GAL4-SRC1 luciferase reporter; inhibition, % at 3.6 µM; actives 0.12% (n = 360,000); AID 588354, 2011;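 active = inhibition above the campaign mean plus 3 SD, with each screening campaign given its own cutoff, cut at about 60% in these data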;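 also: 0% = DMSO treated cells and 100% = gossypol at 36 µM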
NR5A2 inv ag – LRH-1 (NR5A2) inverse agonists, primary screen, cell-based, luminescence, HEK293T, StAR-luciferase reporter | LRH-1 transfected, 24 h | inhibition, % at 3.6 µM | Nuclear receptor subfamily 5 group A member 2 (Homo sapiens), O00482 | AID 602396, 2012 | actives 0.13% (n = 360,000);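 active = inhibition above the mean inhibition of all tested compounds plus 3 SD, cut at about 73% in these data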;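 also: 0% = DMSO wells and 100% = reporter-only cells lacking LRH-1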
NR2F2 inh – NR2F2 transcriptional activity inhibitors, primary screen, cell-based, luciferase reporter, HEK293T, luminescence; COUP transcription factor 2 (Homo sapiens), P24468; HEK293T NGFI-A luciferase reporter; inhibition, % at 8.6 µM; actives 0.7% (n = 370,000);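 active = inhibition above a per-plate cutoff, mean inhibition of test wells between control levels plus 3 SD, cut at about 38% in these data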;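 also: cells cotransfected with COUP-TFII expression vector driving the NGFI-A reporter; 0% = median of COUP-TF2 test wells and 100% = reporter-only cells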
SRC2 inh – inhibition of GAL4-SRC2 driven luciferase reporter, primary screen, SRC2 inhibitor project, cell-based, luminescence; actives 0.17% (n = 370,000); HEK293 GAL4-SRC2 luciferase reporter; inhibition, % at 9 µM; AID 651957, 2012; Nuclear receptor coactivator 2 (Homo sapiens), Q15596;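 active = inhibition above the mean inhibition of all tested compounds plus 3 SD, set per campaign, cut at about 52% in these data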;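 also: 0% = DMSO treated cells and 100% = cells given Gossypol at 36 µM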
Gli-Sufu block – Gli-Sufu pathway antagonists, primary screen, luciferase luminescence, Sufu-KO-LIGHT cells, uHTS. Sufu-KO-LIGHT fibroblasts, Gli luciferase reporter luminescence. inhibition, % at 5 µM. actives 0.74% (n = 340,000);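 active = inhibition above about 55%, limit read from the data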;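 also: 0% = DMSO-treated cells and 100% = wells with medium but no cells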
Gli antag conf – Gli-SUFU pathway antagonists, confirmation, single concentration, luciferase luminescence, Sufu-KO-LIGHT cells; Gli luciferase reporter; inhibition, % at 5 µM; AID 602428, 2012; shares compounds with Gli-Sufu block; actives 40% (n = 2,500);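 active = mean inhibition at 5 µM reaching about 45%, limit read from the data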;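 also: plate controls were DMSO-treated cells for no effect and wells lacking cells for full effect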
SufuKO cytotox – cytotoxicity in Sufu-KO-LIGHT cells, confirmation, cytotoxicity control for Gli-SUFU antagonist project, cell-based, ATP luminescence, single concentration; shares compounds with Gli-Sufu block; cytotoxicity, % at 5 µM; actives 32% (n = 2,500); AID 651994, 2013;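 active = mean cytotoxicity at 5 µM above about 25%, limit read from the data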;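 also: cells exposed to compound overnight for roughly 16 to 18 hours; plate controls were DMSO wells with cells for no effect and medium without cells for full effect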
Wnt3a counter – Wnt3a reporter signal inhibition, confirmation, counter-screen for Gli-SUFU antagonist project, Wnt-LIGHT cells, luminescence, single concentration. AID 651995, 2013. Wnt3a-driven luciferase reporter. inhibition, % at 6.25 µM. actives 20% (n = 2,500). shares compounds with Gli-Sufu block;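 active = mean inhibition above about 25%, limit read from the data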
Starred values were filed as active, the others as inactive; . = no result given. This is a sample that favours compounds with a hit; in the whole collection about 1.3% have one here.

SMILES	NCOA3 inh	NCOA1 inh	NR5A2 inv ag	NR2F2 inh	SRC2 inh	Gli-Sufu block	Gli antag conf	SufuKO cytotox	Wnt3a counter
Cc1ccc(-n2ccn(CC(=O)NCCc3ccccc3)c(=O)c2=O)cc1C	-17	-17	-27	-14	-19	-12	.	.	.
Cc1cccc(CN2CCN(C3CN(Cc4cn(Cc5ccccc5)nn4)S(=O)(=O)C3)CC2)c1 (stereo not drawn)	.	.	-6	-4	6	.	.	.	.
CC1CCN(C(=S)Nc2ccc(F)cc2)CC1	24	15	14	4	-7	64*	15	22	-9
COC(=O)C1=C(C)N(Cc2ccc(F)cc2)C(=S)NC1c1ccc(F)cc1 (stereo not drawn)	.	.	.	3	27	.	.	.	.
Cc1oc2c(c(C)nn2-c2ccccc2)c(=O)c1Cl	.	.	.	-7	-17	.	.	.	.
CN1/C(=C\C(=S)NC(=O)c2ccccc2Cl)C(C)(C)c2ccccc21	9	-11	0	9	-23	73*	55*	31*	30*
O=C(N/N=C/c1ccc([N+](=O)[O-])o1)C1CCCC1	4	-85	3	0	-22	21	.	.	.
COc1ccc(/C=C2\SC(=S)N(CCC(=O)Nc3cccc(O)c3)C2=O)cc1OC	-18	-54	-15	-6	1	-9	.	.	.
Cc1ccc(CN2CC(C(=O)N3CC=C(c4ccccc4)CC3)CC2=O)cc1 (stereo not drawn)	1	-22	-5	1	16	2	.	.	.
CCNC(=S)Nc1ccc(Oc2ccccc2)cc1	10	-35	-1	0	-8	-6	.	.	.
CCN=C1NC(c2cccc(F)c2)C(C(=O)OC)=C(C)N1Cc1ccccc1C(F)(F)F (stereo not drawn)	.	.	.	-6	0	.	.	.	.
COC(=O)CCN(Cc1cccc(OC)c1OC)S(=O)(=O)c1ccccc1Br	.	.	.	-9	3	.	.	.	.
COc1ccccc1C(=O)NC(=S)Nc1ccc(N2CCN(C(=O)c3ccco3)CC2)cc1	-2	6	-2	23	5	33	.	.	.
CC1CCc2c(sc3nc(C4CC4)nc(N4CCN(C(=O)c5ccco5)CC4)c23)C1 (stereo not drawn)	-7	-8	-11	30	32	77*	81*	32*	4
O=C(C(=O)N1CCN(C(=O)c2cccs2)CC1)c1cccc(C(F)(F)F)c1	.	.	.	-10	-15	.	.	.	.
COC(=O)[C@@]12CCCCC3=C1N(CCC3)C(=O)[C@H]2CC(=O)NCc1cccs1	.	.	.	1	4	.	.	.	.
N#C/C(=C(/O)c1ccc([N+](=O)[O-])s1)c1nc2ccccc2[nH]1	-2	2	3	-17	-10	53	59*	21	33*
COc1cc2ncnc(NCc3ccccc3)c2cc1OC	-7	11	-2	11	11	6	.	.	.
COc1ccc(CCN2C(=O)CSC2c2ccc(OC)c(OC)c2)cc1OC (stereo not drawn)	10	3	4	0	-23	23	.	.	.
CC(C)C[C@H]1COc2ccc(Cl)cc2S(=O)(=O)N1C[C@H](NC(=O)OC(C)(C)C)C(C)C	.	.	.	6	5	.	.	.	.
COC(=O)c1ccc(Oc2cc(C)nc(-n3nc(C)cc3C)n2)cc1	19	-22	31	-64	25	52	64*	60*	18
C[C@H]1CNC(=O)c2c(C(=O)N3CCN(c4ccccc4)CC3)ncn21	.	.	.	-25	-9	.	.	.	.
CC1=NN(c2ccccc2)C(=O)/C1=C\N1CC(C)OC(C)C1 (stereo not drawn)	-8	-14	-6	1	9	98*	24	9	5
COc1ccc(C(NC(=O)C(C)C)c2ccc3cccnc3c2O)cc1 (stereo not drawn)	32	22	70	-14	27	51	.	.	.
COCC1CN(CCc2ccc(F)cc2)S(=O)(=O)c2c(F)cccc2O1 (stereo not drawn)	.	.	.	-1	1	.	.	.	.
SMILES	NCOA3 inh	NCOA1 inh	NR5A2 inv ag	NR2F2 inh	SRC2 inh	Gli-Sufu block	Gli antag conf	SufuKO cytotox	Wnt3a counter
COc1cccc(C(CC2=CCCCC2)NC(=O)C(F)(F)F)c1 (stereo not drawn)	.	.	.	-14	2	.	.	.	.
COc1ccc(NC(=O)N(C)C[C@@H]2OCc3cnnn3CCCC(=O)N([C@@H](C)CO)C[C@@H]2C)cc1	.	.	.	7	12	.	.	.	.
CCOC(=O)C1CCCN(S(=O)(=O)c2cc3c(cc2Br)CCN3C(=O)CC)C1 (stereo not drawn)	.	.	.	8	9	.	.	.	.
Cc1csc(-c2cccnc2)n1	24	-11	7	17	9	99*	14	-6	16
O=C(CCN1C(=O)/C(=C/c2ccccc2F)SC1=S)NCCCN1CCOCC1	0	5	11	-7	-6	-26	.	.	.
Clc1ccc(-c2c[n+](Cc3ccc(Cl)cc3Cl)c3n2CCCCC3)cc1	36	10	25	24	24	66*	75*	30*	-27
CC(C)(C)c1ccc(C(=O)NCCCN2CCN(CCCNC(=O)c3ccc(C(C)(C)C)cc3)CC2)cc1	8	0	-28	16	4	72*	15	24	10
COc1cccc(NC(=O)N(C)C[C@H]2OCc3cn(nn3)CCCC(=O)N([C@H](C)CO)C[C@@H]2C)c1	.	.	.	2	13	.	.	.	.
COc1ccc(C2CC(c3cccs3)=NN2C(=O)CSc2nc(=O)n3ccccc3n2)cc1 (stereo not drawn)	-19	-18	-33	0	-38	80*	29	26*	67*
C[C@@H]1CN([C@H](C)CO)C(=O)CCCn2cc(nn2)CO[C@H]1CN(C)S(=O)(=O)c1cn(C)cn1	.	.	.	2	10	.	.	.	.

Compound activity: PubChem, several laboratories
